PrPC surface inh – inhibitors of human cell surface prion protein PrPC, primary screen, cell-based, TR-FRET. Major prion protein (Homo sapiens), P04156. TR-FRET read-out. inhibition, % at 13.8 µM. hit rate 0.43% among 370,000. AID 720596, 2013; in the data active means inhibition above about 24%; further: 0% = median of the test wells and 100% = reference compound wells
Mtb FBA inh – Mtb FBA enzyme inhibitors, primary screen, biochemical, fluorescence, strain H37Rv; Fructose-bisphosphate aldolase (Mycobacterium tuberculosis (strain ATCC 25618 / H37Rv)), …; purified M. tuberculosis FBA, fluorescence read-out; inhibition, % at 1 µM; hit rate 2.3% among 360,000;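 further: 0% = vehicle and 100% = reference inhibitor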
Target sequence (P9WQA3 whole entry, looked up): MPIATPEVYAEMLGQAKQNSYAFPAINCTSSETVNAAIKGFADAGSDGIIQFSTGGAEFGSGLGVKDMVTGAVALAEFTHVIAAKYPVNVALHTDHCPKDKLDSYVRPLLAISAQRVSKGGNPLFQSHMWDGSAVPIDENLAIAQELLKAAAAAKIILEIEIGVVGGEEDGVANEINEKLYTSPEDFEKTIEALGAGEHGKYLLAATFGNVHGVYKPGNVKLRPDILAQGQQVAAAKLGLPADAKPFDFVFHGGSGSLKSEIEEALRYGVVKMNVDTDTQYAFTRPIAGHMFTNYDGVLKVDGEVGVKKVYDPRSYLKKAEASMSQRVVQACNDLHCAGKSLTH
Vc quorum ag – inducers of Vibrio cholerae quorum light production without autoinducers, primary screen, BH1578 luxS cqsA deficient, single point. activation, % at 18.7 µM. AID 588436, 2011. hit rate 0.16% among 350,000. V. cholerae BH1578 lux reporter, luminescence, 6 h; in the data active means activation mostly above about 9.7%, no sharp cut-off
GDH-TPI counter-1 – GDH-TPI coupling enzyme inhibitors, primary screen, artefact control for M. tuberculosis FBA inhibitor project, biochemical, absorbance, full deck; GDH-TPI coupled enzyme counterscreen, NADH absorbance; hit rate 1.2% among 360,000; inhibition, % at 4.8 µM; in the data active means inhibition above about 30%;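 further: 0% = DMSO wells and 100% = wells lacking the enzyme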
3CLpro inhibitor – SARS-CoV 3CLpro protease inhibitors, primary screen, biochemical, quenched FRET. AID 1706, 2009. hit rate 0.14% among 290,000. recombinant SARS-CoV 3CLpro, quenched FRET peptide cleavage. Replicase polyprotein 1ab (Severe acute respiratory syndrome coronavirus), P0C6X7. inhibition, % at 6 µM; in the data active means inhibition above about 12%
Mtb FBA confirm – M. tuberculosis aldolase blockers, biochemical, fluorescence, strain H37Rv, confirmation; shares compounds with Mtb FBA inh; purified M. tuberculosis FBA, fluorescence read-out; inhibition, % at 1 µM; hit rate 78% among 5,600; AID 651616, 2012;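 further: 0% = vehicle wells and 100% = reference inhibitor wells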
GDH-TPI counter-2 – GDH-TPI coupling enzyme inhibitors, artefact control for M. tuberculosis FBA inhibitor project, biochemical, fluorescence, high throughput | shares compounds with Mtb FBA inh | GDH-TPI coupled enzyme counterscreen | inhibition, % at 1 µM | hit rate 81% among 5,600 | AID 652141, 2013; in the data active means inhibition above about 10%
GDH-TPI dose – GDH-TPI coupling enzyme inhibitors, dose response, artefact control for M. tuberculosis FBA inhibitor project, biochemical, fluorescence, IC50; shares compounds with Mtb FBA inh; GDH-TPI coupled enzyme assay, artifact counterscreen; IC50, µM; hit rate 79% among 170; AID 652145, 2013; call rule not given here
* = called active by the depositor; i = inactive; . = not tested or not shown; + = active, no number. Sampled rows, rich in hits. Any-hit rate of the full collection: about 3.9%. Unless noted, no stated cut-off is given here; in the data, active means inhibition above about 27%; inactive means the rest.

SMILES	PrPC surface inh	Mtb FBA inh	Vc quorum ag	GDH-TPI counter-1	3CLpro inhibitor	Mtb FBA confirm	GDH-TPI counter-2	others
Cc1cc(OCC(=O)N2CCC(C(N)=O)CC2)c2c(C)cc(=O)oc2c1	6.5	33.0*	-0.4	8.8	-1.3	17.1	14.9*
CC(C)N1CCN(Cc2cc(F)ccc2-n2cccn2)CC1CCO (centres undefined)	-7.6	37.5*	0.7	-3.8	-0.1	105.7*	81.7*
COc1ccccc1-c1cc(NC=O)c2ncc(-c3ccc(S(C)(=O)=O)cc3)n2c1	-17.4	103.8*	-0.2	18.6	.	+	+
COC(=O)c1ccc(C(=O)N2CCCCCC2(C)C(=O)NC(C)C)cc1 (centres undefined)	0.3	-4.1	i	7.3	.	.	.
Cc1cc(OCC(=O)NCc2cccnc2)c2c(C)cc(=O)oc2c1	-1.8	68.2*	0.7	11.8	4.6	-6.1	-6.1
COc1ccc(Nc2c(-c3ccco3)nc3ccc(C)cn23)cc1	14.1	18.3	-3.7	22.1	2.9	.	.
C/C(=N\N=C(N)N)c1ccc(Cl)cc1Cl	-14.3	28.4*	-1.4	0.6	0.4	28.7*	17.1*
O=S(=O)(c1ccc(CN2CCOCCOCCN(Cc3ccc(S(=O)(=O)C(F)(F)F)cc3)CCOCC2)cc1)C(F)(F)F	9.4	.	.	.	.	.	.
COC(=O)C1=CN(Cc2cccs2)C=C(C(=O)OC)C1c1ccc(OC)cc1OC	-2.4	85.2*	i	-4.2	4.9	89.5*	93.1*
N=C1/C(=C/c2coc3ccccc3c2=O)C(=O)N=C2SC(c3ccco3)=NN12	.	-1.5	i	7.8	-1.5	.	.
CC1(C(=O)Nc2cccnc2)Cc2c(-c3cccc(C(F)(F)F)c3)ccnc2O1 (centres undefined)	6.4	-1.1	-0.3	-8.0	.	.	.
Cc1ccc(C)c(OCC(=O)N2CCN(c3ncccn3)CC2)c1	4.8	3.5	-3.1	-6.9	.	.	.
Cc1ccc(S(=O)(=O)N2[C@H](CC(=O)c3cccc4ccccc34)OC[C@@H]2C)cc1	-3.8	.	.	.	.	.	.
Cc1ccc(CN2CCSc3ccc(C(=O)NCC4CCCO4)cc32)cc1 (centres undefined)	.	58.2*	0.9	9.6	-0.2	46.6*	23.4*
CCN(CC)CCN1C(=O)C(=O)/C(=C(/O)c2ccc(Cl)cc2)C1c1ccncc1 (centres undefined)	-5.4	2.8	-0.3	10.8	2.4	.	.
COc1cc2c3nc4n(c(=O)c3n(CC(=O)NCC3CCCO3)c2cc1OC)CCS4 (centres undefined)	9.2	62.6*	i	14.2	5.0	179.8*	174.2*
COc1ccc(-c2nc3nc(C)cc(C)n3n2)cc1	0.9	57.2*	-0.3	-10.6	2.3	49.5*	38.0*
Cc1ccc2c(c1)N(CCCC(=O)N(C)Cc1ccc(F)cc1)C(=O)CO2	10.5	.	.	.	.	.	.
CN/N=C/c1ccc(C#N)cc1	-5.0	2.1	-0.2	5.0	5.7	.	.
O=C(c1cc2c(=O)n3ccccc3nc2s1)N1CCN(Cc2ccccc2)CC1	-16.6	105.3*	-8.8	3.0	-1.9	-3.4	-6.4
Cc1csc2ncc(C(=O)Nc3ccon3)c(=O)n12	0.0	54.8*	i	19.2	-4.3	123.9*	105.0*
CCOC(=O)c1c(NC(=O)C2C3C=CC(C3)C2C(=O)O)sc2c1CCC(CC)C2 (centres undefined)	11.8	33.8*	-3.6	13.5	0.0	-0.9	1.7
COc1ccc(N2CCCN(CC(=O)Nc3ccc(Cl)cc3)CC2)cc1	3.3	.	.	.	.	.	.
Cc1nc(N2CCc3ccccc3C2)[nH]c(=O)c1Cc1ccccc1	4.7	-1.7	0.6	-1.3	2.9	.	.
COc1cccc(CN2CC(C(=O)NCCc3cn4cccnc4n3)CCC2=O)c1 (centres undefined)	6.4	47.1*	i	2.6	.	101.9*	71.1*

High-throughput results: PubChem BioAssay, several laboratories
